# Test results published in publication PMC5540273 (PLoS ONE, 2017).
# Tested on: CLK2
# Details: concentration: 1 μM, replicates: in singlicate; n = 1
# 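Note: KINOMEscan kinase panel screen.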
row,SMILES,%Inh
1,CCn1c(-c2nonc2N)nc2ccccc21 [SB-693162/GW549034],0%
2,COc1cc2ncn(-c3cc(OCCCc4ccccc4)c(C(N)=O)s3)c2cc1OC [GSK205189],0%
3,COc1ccc(CNC(=O)NC2CCN(c3ccnc(Nc4ccc(F)cc4)n3)C2)cc1 (stereo not shown) [GSK1379706],0%
4,Cc1ccccc1COc1cc(-n2cnc3cc(Cl)ccc32)sc1C(N)=O [GW813349],3%
5,Nc1n[nH]c2nnc(-c3ccccc3)c(-c3ccccc3)c12 [GW554060],65%
6,Cc1nnc(-c2ccc3ncn(-c4ccc(S(C)=O)cc4)c3c2)o1 (stereo not shown),10%
7,CCc1ccc(-c2ccc3c(c2)-c2nn(C)cc2S(=O)(=O)N3C)cc1,13%
8,Cc1c(Cn2c(C)nn3c(=O)cc(N4CCO[C@H](C)C4)nc23)cccc1C(F)(F)F [GSK2373690],16%
9,CCc1nc(-c2cccc(C)c2)c(-c2ccncc2)s1,6%

# Tested on: CLK3
# Details: concentration: 1 μM, replicates: in singlicate; n = 1
row,SMILES,%Inh
1,Nc1nccc2scc(-c3ccc4c(c3)CCN4C(=O)Cc3ccccc3)c12 [GSK2576924],0%
2,CCC(=O)c1c(-c2ccccc2)c2cc(Cl)ccc2c(=O)n1Cc1cc(S(C)(=O)=O)n(CC(F)F)n1,0%
3,O=c1cc(N2CCOCC2)nc2n(Cc3ccc(F)c(Cl)c3)ccn12 [GSK2297099],26%
4,Fc1cccc(CSc2nnc(-c3ccc4c(c3)CCO4)o2)c1,0%
5,Cc1cccc(-c2nc(Nc3ccc4c(cnn4C)c3)c3ccccc3n2)n1 [GW876731],0%
6,COc1cccc(C2=C(Nc3cccc(C(=O)O)c3)C(=O)NC2=O)c1 [SB-390770],0%
7,Nc1ncnc2c1ncn2-c1cccc2ccccc12 [SKF-97184],6%
8,Nc1ncnc2c1ncn2-c1ccc(Cl)cc1 [AH2635],0%
9,COc1cc2ncn(-c3cc(OCc4ccncc4)c(C(N)=O)s3)c2cc1OC [GSK336313],0%
10,Cl.c1ccc(Cn2cnc3cc(Nc4ncnc5ccccc45)ccc32)cc1 [GW272142],72%
11,C[C@@H]1CC[C@H](C(=O)NC2CCCCC2)CN1c1cc(-c2ccc3c(N)n[nH]c3c2)nc(N)n1 [GSK2291363],16%
12,Nc1n[nH]c2ncc(-c3ccccc3)cc12 [SB-517081],0%
13,CN1C(=O)C(Nc2cc(Cl)c(O)c(Cl)c2)=C(c2ccc(Cl)cc2)C1=O [SB-404321],0%
14,COc1ccc(-c2cc3c(C)nc(N)nc3n([C@H]3CC[C@H](O)CC3)c2=O)cn1,0%
15,COc1cc(Nc2nccc(N3CCC(NC(=O)C4COc5ccccc5O4)C3)n2)cc(OC)c1OC (stereo not shown) [GSK1379761],0%
16,CC(C)(C)c1ccc(C(=O)Nc2cn3cc(-c4ccccc4)ccc3n2)cc1,9%
17,CN1C(=O)C(Nc2ccccc2)=C(c2ccccc2)C1=O [SB-300079],0%
18,CCC(=O)c1c(-c2ccccc2)c2cc(Cl)ccc2c(=O)n1Cc1ccc(C(=O)O)cc1,0%
19,CCS(=O)c1ccc(-c2coc3ccc(-c4nnc(C)o4)cc23)cc1 (stereo not shown),0%

row,SMILES,%Inh
1,COc1cc(Nc2nccc(N3CCC(NC(=O)C(C)c4ccc(Cl)cc4)C3)n2)cc(OC)c1OC (stereo not shown) [GSK1379757],43%
2,COc1cccc(-n2cnc3c(N)ncnc32)c1 [SKF-97416],0%
3,OCCCNc1nccc(-c2c(-c3cccc(C(F)(F)F)c3)nn3cc(C(F)(F)F)ccc23)n1 [GW630813],0%
4,COc1cc2nccc(Nc3cccc(Oc4ccccc4)c3)c2cc1OC.Cl [GW284543],0%
5,CN(C)c1cc(-c2ccc3c(N)n[nH]c3c2)nc(N)n1 [GSK2219329],0%
6,Cl.NS(=O)(=O)c1cccc(Nc2cc(-c3ccc(F)cc3)n[nH]2)c1 [GW824645],0%
7,Nc1nc(N)c2nc(-c3ccccc3)[nH]c2n1 [SKF-12778],13%
8,COc1cc2ncn(-c3cc(OCc4ccc(S(C)(=O)=O)cc4)c(C(N)=O)s3)c2cc1OC [GW869979],0%
9,COc1ccc(-c2cc3c(C)nc(N)nc3n([C@H]3CC[C@H](OCCO)CC3)c2=O)cn1,0%
10,CCn1c(-c2nonc2N)nc2ccccc21 [SB-693162/GW549034],0%
11,COc1cc2ncn(-c3cc(OCCCc4ccccc4)c(C(N)=O)s3)c2cc1OC [GSK205189],0%
12,COc1ccc(CNC(=O)NC2CCN(c3ccnc(Nc4ccc(F)cc4)n3)C2)cc1 (stereo not shown) [GSK1379706],0%
13,Cc1ccccc1COc1cc(-n2cnc3cc(Cl)ccc32)sc1C(N)=O [GW813349],0%
14,Nc1n[nH]c2nnc(-c3ccccc3)c(-c3ccccc3)c12 [GW554060],0%
15,Cc1nnc(-c2ccc3ncn(-c4ccc(S(C)=O)cc4)c3c2)o1 (stereo not shown),0%
16,CCc1ccc(-c2ccc3c(c2)-c2nn(C)cc2S(=O)(=O)N3C)cc1,0%
17,Cc1c(Cn2c(C)nn3c(=O)cc(N4CCO[C@H](C)C4)nc23)cccc1C(F)(F)F [GSK2373690],23%
18,CCc1nc(-c2cccc(C)c2)c(-c2ccncc2)s1,0%
